Among the data in PubChem BioAssay AID2528 (National Center for Advancing Translational Sciences (NCATS), 2010) are activity change, negative = inhibition and Potency values, retold here.

Each structure is given as a SMILES string. “And” between values parts separate entries of the source, which are not always exact repeats. Identical values can stand only once. In all, about 350,000 compounds went through this assay and about 700 (0.2%) were called active. The call rests on the fitted dose curve; in most records, active means well fitted inhibition curve with a large enough effect; inconclusive means small, poorly fitted or top-dose-only effect; inactive means flat fitted curve, though single readings scatter. The list comes from a sample in which actives are over-represented; it also holds similar structures and randomly drawn compounds. A call without a number means that no potency is given here. Bridge positions count the residues as written; N and C are the ends. Peptide text beside a SMILES is read from it.
Potency means the concentration at half of the fitted maximal effect.

For this assay, the target named is RecQ-like DNA helicase BLM (Homo sapiens) (UniProt P54132). Put plainly: qHTS Assay for Inhibitors of Bloom's syndrome helicase (BLM). Further: nearly all actives have a fitted effect of over 35% in size. To be noted: recombinant BLM DNA unwinding, fluorescence dequenching; series mostly up to 56.1 µM. From the text: Survival of cells and the faithful propagation of the genome depend on elaborate mechanisms of detecting and repairing DNA damage. Treatment of advanced cancer relies on radiation therapy or chemotherapy, which kill cancer cells by causing extensive DNA damage. It is often found, that cancer cells develop resistance to therapy through enhanced activity of DNA repair functions; this has led to an increased interest in developing drugs that interfere with DNA repair, which could sensitize cancer cells to conventional therapy.
Sequence of RecQ-like DNA helicase BLM (Homo sapiens) (P54132 whole entry, looked up): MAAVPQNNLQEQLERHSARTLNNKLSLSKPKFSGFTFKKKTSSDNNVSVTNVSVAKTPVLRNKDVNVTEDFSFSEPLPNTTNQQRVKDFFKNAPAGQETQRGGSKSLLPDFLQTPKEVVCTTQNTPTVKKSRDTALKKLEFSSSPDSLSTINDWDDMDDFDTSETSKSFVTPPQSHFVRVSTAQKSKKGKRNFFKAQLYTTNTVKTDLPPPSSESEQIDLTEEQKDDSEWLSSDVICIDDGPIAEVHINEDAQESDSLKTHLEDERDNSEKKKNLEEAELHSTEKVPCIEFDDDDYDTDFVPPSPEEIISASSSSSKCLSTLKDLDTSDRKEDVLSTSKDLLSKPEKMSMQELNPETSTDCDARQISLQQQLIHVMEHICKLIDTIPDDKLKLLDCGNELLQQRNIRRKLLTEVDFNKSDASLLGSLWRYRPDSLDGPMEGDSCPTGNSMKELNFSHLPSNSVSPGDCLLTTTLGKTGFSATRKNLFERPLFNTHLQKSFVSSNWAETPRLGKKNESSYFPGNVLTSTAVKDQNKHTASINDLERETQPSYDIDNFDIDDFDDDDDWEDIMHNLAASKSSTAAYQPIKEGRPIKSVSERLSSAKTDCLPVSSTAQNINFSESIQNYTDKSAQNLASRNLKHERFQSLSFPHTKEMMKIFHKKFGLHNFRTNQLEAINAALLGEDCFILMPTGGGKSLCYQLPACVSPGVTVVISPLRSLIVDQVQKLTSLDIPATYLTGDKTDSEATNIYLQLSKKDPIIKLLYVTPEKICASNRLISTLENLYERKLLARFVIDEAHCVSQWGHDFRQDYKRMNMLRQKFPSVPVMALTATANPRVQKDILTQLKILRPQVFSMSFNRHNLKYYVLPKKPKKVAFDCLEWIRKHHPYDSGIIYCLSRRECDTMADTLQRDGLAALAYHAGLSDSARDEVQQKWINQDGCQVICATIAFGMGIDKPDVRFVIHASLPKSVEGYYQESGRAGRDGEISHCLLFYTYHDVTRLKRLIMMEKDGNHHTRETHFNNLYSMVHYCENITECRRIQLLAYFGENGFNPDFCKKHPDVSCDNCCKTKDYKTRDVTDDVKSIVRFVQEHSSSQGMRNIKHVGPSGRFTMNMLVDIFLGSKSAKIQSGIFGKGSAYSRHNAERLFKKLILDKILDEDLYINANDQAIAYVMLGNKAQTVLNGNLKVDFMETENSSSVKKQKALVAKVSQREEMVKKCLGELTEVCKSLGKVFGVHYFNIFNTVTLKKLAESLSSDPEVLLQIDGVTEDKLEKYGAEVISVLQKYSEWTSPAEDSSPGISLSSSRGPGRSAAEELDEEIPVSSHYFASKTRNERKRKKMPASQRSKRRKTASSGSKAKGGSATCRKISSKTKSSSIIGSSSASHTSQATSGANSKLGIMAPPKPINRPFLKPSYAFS
This validation qHTS assay pertains to human BLM, which is important in resolving abnormal DNA structures formed during replication or homologous recombination. Shutting down the expression of BLM leads to chromosomal instability and higher radiation sensitivity in cultured cells.
The validation assay was a fluorescence quenching based kinetic qHTS for BLM Helicase DNA unwinding. The activity was measured as ATP-dependent separation of a 20-bp DNA duplex extended by 30-nt single-stranded tails (forked duplex). The forked DNA substrate was tagged with rhodamine fluorophore (carboxytetramethyl rhodamine, TAMRA) and BHQ-2 (Black Hole Quencher 2) dark quencher. Strand separation results in an increase in the fluorescence of TAMRA (excitation 525 nm, emission 598 nm). This substrate construct operates in a red-shifted region where very few compound library members have been noted to fluoresce (PubChem AIDs 593 and 594). An additional feature of the assay is the inclusion of 2.5 ug/ml poly (dIdC), to reduce interference by compounds such as DNA intercalators, a major source of false inhibitors.
Ian Hickson, University of Oxford
Opher Gileadi, Structural Genomics Consortium, University of Oxford
Screening Center PI: Austin, C.P.
Screening Center: NIH Chemical Genomics Center [NCGC]
Three uL of reaction buffer (25 mM Tris-HCl (pH 8.0), 5 mM NaCl, 2 mM MgCl2, 1mM DTT, 0.01% Tween- 20, and 2.5 ug/ml poly(dI-dC), including enzyme (50 nM BLM), were dispensed into a 1536-well Greiner black assay plate via solenoid-valve based nanoliter dispensers. Compounds (23 nl each in columns 5-48) and control (23 nl each in column 2 as dose-response) were transferred via a Kalypsys pintool equipped with a 1536-pin array. The plates were incubated for 15 min at room temperature, and then 1 ul of substrates (200 nM DNA and 2 mM ATP, final concentrations) was added to start the reaction. The plate was transferred into a ViewLux high-throughput CCD imager where the reaction progress was measured in a discontinuous kinetic mode (two reads spaced 2 hours apart, with intermediate room temperature incubation of the covered assay plate) by using standard red-fluorescence optics (excitation filter 525 nm, emission filter 598 nm). Enzyme-free and vehicle (DMSO) controls were included for signal normalization.
(qHTS replaces the single test concentration by a dilution series.)
In the case of `C=CCOC(=O)C(C(C)=O)C(NC(=O)OC)c1ccccc1` (centres undefined), the activity change, negative = inhibition is -4.39% [at 12.4 µM] (inactive). `C[C@@H](O)[C@@H]1NC(=O)[C@H](CCCCN)NC(=O)[C@H](Cc2c[nH]c3ccccc23)NC(=O)[C@H](Cc2ccccc2)NC(=O)[C@H](Cc2ccccc2)NC(=O)[C@H](CC(N)=O)NC(=O)[C@H](CCCCN)NC(=O)[C@@H](NC(=O)[C@@H]2CCCN2)CSSC[C@@H](C(=O)N[C@@H](CCCCN)C(=O)O)NC(=O)[C@H](CO)NC(=O)[C@H](CO)NC(=O)[C@H](Cc2ccccc2)NC1=O` (H-PCKNFFWKTFSSCK-OH; disulfide 2-13): the Potency result is “inactive”. On to `COC(=O)c1ccc2c(c1)N(CC(=O)Nc1ccc(C)c(C)c1)C(=O)c1ccccc1S2`, for which the Potency entry was “inactive”.

Take `COC(=O)C1=C(C)N(Cc2ccccc2)C2=C3C(=O)N(c4ccccc4)C(=O)C3[C@@](O)(C(=O)OC)C(=O)N2C1c1ccccc1` (some centres undefined): the activity change, negative = inhibition is -3.25% [at 12.4 µM] (inactive) and -3.97% [at 12.4 µM] (inactive).

As for `COc1cc(OC)c(NC(=O)c2nc(-c3ccncc3)no2)cc1Cl`, the Potency result is “inactive”. For `Cc1ccc(-c2nn(-c3ccccc3)cc2/C=C2\SC(=S)N(CCCCCC(=O)O)C2=O)o1`, the Potency is 28.2 µM (active). Turning to `O=C1CN(Cc2ccccc2)S(=O)(=O)c2ccccc21`, the Potency entry is “inactive”.

On to `COC(=O)C(C(=O)OC)[C@@H]1CCCC(=O)C1`, for which the activity change, negative = inhibition is -7.4% [at 12.4 µM] (inactive). In the case of `COc1ccc(N2CCN(C(=O)CSCc3nc(-c4ccccc4Cl)oc3C)CC2)cc1`, the Potency result is “inactive”. Turning to `C=C1C(=CC=C2CCC[C@@]3(C)[C@@H]2CC[C@H]3[C@H](C)CCCC(C)C)C[C@@H](O)C[C@@H]1O`, the Potency entry was “inactive”.

With `O=C(Nc1cccc(F)c1)N1CCC2(CC1)CCN(S(=O)(=O)c1ccccc1)CC2`, the Potency entry was “inactive”. In the case of `CC(C)(C)c1ccc(OC2C=CC(C#Cc3ccccc3)OC2CO)cc1` (centres undefined), the activity change, negative = inhibition is -1.55% [at 12.4 µM] (inactive). Consider `COc1ccccc1CNc1ncnc2ccc(-c3c(C)noc3C)cc12`, for which the Potency result was “inactive”.

`CC(C)CN1CCc2nc(-c3ccccc3)c3c(c2C1)COC(C)C3` (centres undefined): the activity change, negative = inhibition was -4.43% [at 12.4 µM] (inactive). As for `CCCn1c(C)nc2c(NCCCCN(CC)CC)nc(C)nc21`, the Potency result was “inactive”. Consider `O=C(N/N=C/c1ccco1)c1ccc(NC(=O)C2CC2)cc1`, for which the Potency result is “inactive”. On the same count and under the same terms, then `CN=C1S/C(=C\c2ccc(Sc3ccc(Cl)cc3)o2)C(=O)N1C`, with “inactive”; and `CC1CC[C@@]23CCC4(C)[C@@]5(C)CCC6C(C)(C)C(O)CC[C@@]6(C)C5C=C[C@@]4(OC2=O)C3C1C` (some centres undefined), with “inactive”; and `Cc1nc([N+](=O)[O-])cn1CC(=O)Nc1ccc2c(c1)OCO2`, with “inactive”.

Turning to `COC(=O)[C@@]1(Cc2ccc(OC)cc2)[C@H]2c3cc(C(=O)N4CCCC4)n(Cc4ccc(C(F)(F)F)nc4)c3C[C@H]2CN1C(=O)c1ccccc1`, the Potency result is “inactive”.

As for `CC(C)(O)CCC(O)[C@@](C)(O)C1CC[C@]2(O)C3=CC(=O)C4CC(O)C(O)C[C@]4(C)C3CC[C@]12C` (some centres undefined), the Potency result is “inactive”. The same measure, in the same setting: then `COC(=O)C1(C)C=CC2(CCCCC2)N1C(C)=O` (centres undefined), with “inactive”. For the compound `COC(=O)C1=C(C(=O)OC)[C@@H]2N(Cc3ccccc3)c3ccccc3[C@@]23C[C@@H](C(=O)OC)N(S(=O)(=O)c2ccc(C(F)(F)F)cc2)C3=N1`, the activity change, negative = inhibition is 0.18% [at 12.4 µM] (inactive).

As for `COc1cccc(Nc2nc(N)c([N+](=O)[O-])c(NCc3ccco3)n2)c1`, the Potency was 3.55 µM (active). With `COc1ccccc1CNc1cc(-c2ccccc2CN(C)C)ncn1`, the Potency entry is “inactive”. As to `O=C(Nc1cccc(C(F)(F)F)c1)c1cc(Br)cc(Br)c1O`, the Potency entry is “inactive”. As to `CC1(C)OC2CO[C@]3(COS(N)(=O)=O)OC(C)(C)OC3C2O1` (some centres undefined), the Potency result is “inactive”. On to `Cc1c(CCNC(=O)c2ccc(C(F)(F)F)cc2)sc2nc(-c3ccc(F)cc3)nn12`, for which the Potency result was “inactive”. `Clc1ccc(C(Cn2ccnc2)OCc2ccsc2Cl)c(Cl)c1` (centres undefined): the Potency result is “inactive”. Take `COC(C)C(C(=O)OCC1=CCN2CC[C@H](O)[C@@H]12)C(C)C` (some centres undefined): the Potency entry was “inactive”. Same read-out and setting: for `Cc1ccc(-c2ncc(Cl)cc2-c2ccc(S(C)(=O)=O)cc2)cn1` the value was “inactive”.

On to `O=C(c1cc(-c2ccc(Cl)cc2)on1)N1CCN(c2ccccc2)CC1`, for which the Potency entry was “inactive”. The same measure, in the same setting: then `COc1cccc(-c2cc(=O)c3cc(NC(=O)c4ccc(C)cc4)ccc3[nH]2)c1`, with “inactive”; and `CCOC(=O)c1c(C)[nH]c(C(=O)NCc2ccccc2OC)c1C`, with “inactive”. Turning to `COC(=O)c1ccc(C(NC(=O)OCc2ccccc2)/C(C)=C/[C@@H](C)C(=O)NCc2cc(C)on2)cc1` (some centres undefined), the Potency entry is “inactive”. With `COc1ccc(-c2nc3c(c4c2C[C@H](c2ccccc2)OC4)CN(C(=O)c2cccnc2)CC3)c(C)c1`, the activity change, negative = inhibition is 0.694% [at 12.4 µM] (inactive). For `FC(F)(F)c1ccccc1-c1nc(-n2ccnc2)c2ccccc2n1`, the Potency entry was “inactive”. As to `CC1=C2[C@@H](O)[C@H]([C@@H](C)C(=O)NCCC(C)C)CC[C@@]2(C)C=CC1=O`, the Potency entry is “inactive”. In the case of `C/C=C1\C2C=C(C)CC1(N)c1ccc(=O)[nH]c1C2` (centres undefined), the Potency result was “inactive”. On to `CC[C@]1([C@H]2O[C@@H]([C@@H]3O[C@](O)(CO)[C@@H](C)C[C@H]3C)C[C@H]2C)CC[C@@H]([C@]2(C)CC[C@@]3(C[C@@H](O)[C@@H](C)[C@@H]([C@H](C)[C@H](OC)[C@H](C)C(=O)O)O3)O2)O1`, for which the Potency entry was “inactive”. Still for that read-out and setting: then `COCCNC(=O)Nc1ccc2nc(-c3ccco3)c(-c3ccco3)nc2c1`, with 12.6 µM (active); and `O=C1/C(=C\c2ccccc2Cl)SC(=S)N1CCC(=O)N1CCCc2ccccc21`, with “inactive”; and `NS(=O)(=O)c1ccc2nc(NC(=O)COc3ccccc3)sc2c1`, with “inactive”. With `Oc1ccc(N=Cc2c(O)ccc3ccccc23)cc1`, the Potency is 31.6 µM (active). Take `CS(=O)(=O)N1CCC2(CC1)CN(Cc1ccccc1)C2`: the Potency result was “inactive”. As for `Cc1ccc2c(=O)c(C(=O)c3cccc(Cl)c3)cn(CC(=O)NCc3ccccc3)c2n1`, the Potency result was “inactive”. Still for that read-out and setting: then `CCCc1nc2c(c(=O)c3ccccc3n2C)c(=O)n1C1CCCCCC1`, with “inactive”; and `CC/C=C\C/C=C\C/C=C\C/C=C\C/C=C\C/C=C\CCC(=O)NC(C)C(=O)O` (centres undefined), with “inactive”.

For the compound `C=CC1=C2C=C(C3CC3)N(C(CO)CO)C=C2C(=O)C(C)(OC(=O)c2ccco2)C1=O` (centres undefined), the activity change, negative = inhibition is -12.4% [at 12.4 µM] (inactive).
